Screens (PubChem BioAssay)
D3 antag: qHTS of D3 Dopamine Receptor Antagonist: qHTS. D(3) dopamine receptor (Homo sapiens), P35462. D3R cells, DiscoveRx beta-arrestin luminescence, antagonist mode; active compounds read low. max response, negative = inhibition, %. 360,000 tested, 2.5% active. AID 652054, 2013; in the data active means max response below about -50%; inconclusive means no clear call, values can overlap the other calls
Target sequence (P35462 whole entry, looked up): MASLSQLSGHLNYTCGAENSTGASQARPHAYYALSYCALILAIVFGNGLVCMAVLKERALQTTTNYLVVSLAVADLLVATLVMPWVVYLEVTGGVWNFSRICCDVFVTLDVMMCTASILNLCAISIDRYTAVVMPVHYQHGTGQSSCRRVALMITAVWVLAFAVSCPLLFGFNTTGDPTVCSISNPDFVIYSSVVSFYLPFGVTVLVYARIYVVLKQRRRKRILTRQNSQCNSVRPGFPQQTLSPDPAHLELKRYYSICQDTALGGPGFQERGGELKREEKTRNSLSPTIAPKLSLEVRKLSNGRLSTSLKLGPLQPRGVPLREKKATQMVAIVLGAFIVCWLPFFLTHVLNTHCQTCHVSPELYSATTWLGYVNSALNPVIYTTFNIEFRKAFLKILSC
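Cells expressing the human receptor were seeded at 1500 cells/well, incubated overnight at 37 degrees C in 5% CO2, then exposed to library compounds with dopamine controls for 90 minutes at 37 degrees C before luminescent detection.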
D1 antagonist: Antagonist of Human D 1 Dopamine Receptor: qHTS | 360,000 tested, 3.2% active | activity change, negative = inhibition, % at 10 µM | HEK293 TREx D1 cells, calcium flux, dopamine EC80; active compounds read low | D(1A) dopamine receptor (Homo sapiens), P21728 | AID 504652, 2011; in the data active means activity change below about -30%
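Tetracycline-induced HEK293 Trex D1 cells, force-coupled to calcium, dye-loaded; compounds added and read 180 s, then EC80 dopamine added and calcium flux tracked kinetically another 180 s.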
D1 PAM: Potentiators of Human D1 Dopamine Receptor: qHTS; potentiation, % at 10 µM; AID 504651, 2011; D(1A) dopamine receptor (Homo sapiens), P21728; 360,000 tested, 0.036% active; HEK293 TREx D1 cells, calcium flux, dopamine EC20 potentiation; in the data active means potentiation above about 30%
Chronic BCR inh: qHTS Assay to Find Inhibitors of Chronic Active B-Cell Receptor Signaling. ABC-DLBCL IkBa-CBG/CBR reporter, luminescence ratio, 4 h. AID 493014, 2011. 340,000 tested, 0.05% active. Potency, µM (titrated, usually from 46.1 µM), most hits filed as inhibitors; active means well fitted inhibition curve with a large enough effect in the signal ratio, with a control signal flat, not every such curve was filed as active; inconclusive means small, poorly fitted or top-dose-only effect, or effect the other way, or a change in a side signal; the % refers to the signal ratio
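Concentration-response series (up to 46 uM) were applied to TMD8 dual-reporter cells for 4 h at 37C with doxycycline. Green/red ratio, after filter-overlap correction, defined %Activity; red signal alone was normalised to basal cells and zero luminescence.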
D3 ag: qHTS of D3 Dopamine Receptor Agonist: qHTS | 410,000 tested, 0.58% active | D3R DiscoveRx beta-arrestin cells, luminescence, 90 min | D(3) dopamine receptor (Homo sapiens), P35462 | max activation, %; in the data active means max activation above about 30%
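Agonist mode: compounds and dopamine controls were applied to plated cells for 90 min at 37 degrees C after an overnight attachment at 1500 cells/well. Luminescent read-out followed 30 - 60 minutes at room temperature with DiscoveRx detection reagent.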
D1 ag: Allosteric Agonists of the Human D1 Dopamine Receptor: qHTS. D(1A) dopamine receptor (Homo sapiens), P21728. HEK293 T-REx D1 cells, calcium flux, agonist mode. activation, % at 2 µM. 360,000 tested, 1% active. AID 504660, 2011; in the data active means activation above about 30%
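Agonism was scored from calcium flux recorded over 180 s (1 read/s) after pintool compound addition, following a 10-cycle baseline. Cells were inducible force-coupled HEK293 TREx D1, plated overnight at 30 C and loaded with no-wash calcium dye.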
Of the large screens only hits and unclear results are named; the others gave an inactive call; ! = not confirmed by another sample. In the library only some 6% were active in any assay of this set; here they are far more common.

CN1CCN(CCCOc2ccc(-c3ccccc3)cc2)CC1	D1 antagonist -32.9
Brc1ccccc1OCCCCN1CCCCC1	D3 antag -97
Cc1cc(C)cc(NC(=O)c2ccc(CN3CCc4ccccc4C3)cc2)c1	D3 antag -66.8
c1ccc(Nc2nc(N3CCCCC3)nc(N3CCNCC3)n2)cc1	D3 antag inconclusive, D1 ag 42.0
Cc1cccc(-c2nnc(NC(=O)c3ccc(Cl)cc3)o2)c1	D3 antag -97, D1 ag 57
CC(C)C[C@H]1CN=C(Nc2ccccc2)N1CCc1ccc(F)cc1	D1 antagonist -32, D1 ag 234
CCCCN(CC)CCCNC(=O)c1cc2c(-c3ccc(OC)c(OC)c3)nn(C)c2s1	D3 antag -98
CN(C/C=C/c1ccccc1[N+](=O)[O-])Cc1ccccc1	D3 antag -80
COc1ccc(S(=O)(=O)Nc2cc3c4c(c2)CC(=O)N4CCC3)cc1OC	none (no result: D1 antagonist, D1 PAM, Chronic BCR inh, D1 ag)
CCOC(=O)Cc1csc(NC(=O)NC2(C(F)(F)F)Oc3cc(Cl)c(Cl)cc3O2)n1	D1 ag 34.7
Cc1ccc(NC(=O)Cn2c(=O)n(Cc3nc(C)no3)c(=O)c3cc4c(cc32)OCO4)cc1	none (no result: D3 antag, Chronic BCR inh)
CCOC(=O)c1c(S(=O)(=O)N2CCCC(C(=O)NCc3cccc(OC)c3)C2)c(C)n(C)c1C (stereo unspecified)	none (no result: D3 antag)
CC(=O)c1cccc(NC(=O)c2noc3c2CC(C)CC3)c1 (stereo unspecified)	Chronic BCR inh inconclusive (no result: D3 antag)
COc1ccccc1Oc1nnnn1-c1ccc(C(N)=O)cc1	none
COc1ccc(N2CCN(CC(O)COc3ccc(C)cc3C)CC2)cc1 (stereo unspecified)	none
O=c1n(Cc2cccc(F)c2)c2ccccc2c2nc(-c3ccccc3)nn12	D1 antagonist -53.2 (no result: D3 antag, Chronic BCR inh)
CC(C)c1ccc(/C=C2\SC(=S)N(CC(=O)NCCCN3CCOCC3)C2=O)cc1	D1 antagonist -35
O=C1C(Cc2ccccc2)Nc2ncnc(N3CCN(c4ccccc4)CC3)c2N1Cc1ccc(Br)cc1 (stereo unspecified)	D3 antag -151 (no result: D1 antagonist, D1 PAM, D1 ag)
COc1ccc(NC(=O)CN2CCC(n3c(C)nc4cc(F)ccc43)CC2)c(OC)c1	D3 ag 132
CC1(OC(=O)C2CCCC2)C(=O)C=C2C=C(c3ccsc3)N(C3CC3)C=C2C1=O (stereo unspecified)	D3 antag -64
COc1ccc(Br)cc1/C=N/N1CCN(Cc2ccccc2)CC1	none
COC(=O)CSc1nnc(-c2ccncc2)n1N	none
COc1ccc(C)cc1NC(=O)CCN1CC(C)OC(C)C1 (stereo unspecified)	D1 antagonist -30
Cc1ccc(S(=O)(=O)Nc2cc3c(cc2N2CCOCC2)n(C)c(=O)n3C)c(C)c1	none (no result: D3 antag, Chronic BCR inh)
O=C(NCc1ccncc1)C12CC3CC(CC(C3)C1)C2	none
CSc1nnc2c3ccccc3n(Cc3ccccc3)c2n1	D1 antagonist -56.5
Cc1ccc(C)c(-n2c(CCC(=O)O)ccc2-c2ccc(Cl)cc2)c1	D1 antagonist -32 (no result: D3 antag, Chronic BCR inh)
Cc1csc2ncc(C(=O)NCc3ccccc3Cl)c(=O)n12	D1 antagonist -34
CC(NC(=O)c1cccnc1)C(c1cccs1)N1CCN(C)CC1 (stereo unspecified)	D1 antagonist -39 (no result: D1 PAM)
CC(C)NC(=O)C1CCN(c2nc3ccccc3nc2C(F)(F)F)CC1	none (no result: D3 antag, Chronic BCR inh)
Cc1ccc(NC(=O)NNC(=O)COc2ccc3ccccc3c2)cc1	none
CC(=O)N1CCCc2cc(S(=O)(=O)N3CCCCC3)ccc21	none (no result: D3 antag, Chronic BCR inh)
Cc1cc(-c2ccccc2)nc2[nH]n(-c3ccccc3)c(=O)c12	D3 antag -68, Chronic BCR inh inconclusive
C=C(C)COc1ccc(C2NC(=O)c3ccccc3O2)cc1OCC (stereo unspecified)	D1 antagonist -49.1
CCOc1ccc(NC(c2ccc(Cl)cc2)c2nnc(-c3cccc(F)c3)o2)cc1 (stereo unspecified)	none (no result: D3 antag, Chronic BCR inh)
CNCC(O)CN(c1ccccc1)c1ccccc1 (stereo unspecified)	none
CCCSc1nnc(-c2cnn(-c3ccccc3)c2-n2cccc2)n1C	Chronic BCR inh inconclusive, D1 ag 36
COc1ccc(C)cc1NS(=O)(=O)c1cccc2nonc12	D3 antag -52
O=C(NC1CC(=O)N(c2ccc(Cl)cc2)C1)c1ccc(S(=O)(=O)N2CCOCC2)cc1 (stereo unspecified)	none (no result: D3 antag, D1 antagonist)
O=C(Nc1ccc2c(c1)Cc1ccccc1-2)c1ccco1	D3 antag -98, Chronic BCR inh inconclusive
CC1CCN(S(=O)(=O)c2cn(CC(=O)Nc3ccc(F)cc3)c(=O)c3ccccc23)CC1	none (no result: D3 antag, Chronic BCR inh)
CCN(CC)CCN(C(=O)c1ccco1)c1nc2cc(C)cc(C)c2s1	none (no result: D3 antag, Chronic BCR inh)
O=[N+]([O-])c1ccc(OC/C=C2\Oc3ccc([N+](=O)[O-])cc3C2N2CCOCC2)cc1 (stereo unspecified)	D1 antagonist -69.3
COc1ccccc1N1CCN(CC(O)COc2ccc(S(=O)(=O)N3CCOCC3)cc2)CC1 (stereo unspecified)	D3 antag -81
COc1ccc(/C=N/Nc2nc(Nc3ccccc3)nc(N3CCCC3)n2)cc1	Chronic BCR inh inconclusive
COc1ccc(-c2noc(CCC(=O)N3CCN(c4cccc(F)c4)CC3)n2)cc1	D3 ag 34 (no result: D1 antagonist, D1 PAM, D1 ag)
COc1cc(C2CC(=O)c3cnc(NC(=O)COc4ccccc4)nc3C2)cc(OC)c1OC (stereo unspecified)	D1 antagonist -30.0, D3 ag 36.3
COc1ccc(C(=O)Nc2cccc(N(C)S(C)(=O)=O)c2)cc1OC	none
N=c1c2c(ncn1Cc1ccco1)Oc1ccc3ccccc3c1C2c1ccccc1 (stereo unspecified)	Chronic BCR inh inconclusive
Cc1cc(C)c(OCC(O)CN2CCN(c3ccccn3)CC2)c(C)c1 (stereo unspecified)	Chronic BCR inh inconclusive, D3 ag 106.0
O=C(N/C=C\c1ccccc1)NCc1ccc(Cl)cc1	D1 antagonist -31
CN1CCc2c(c3ccccc3n2Cc2ccccc2)C1	D3 antag -91!
